# TCR act: T cell receptor activation. primary human leukocytes, anti-CD3, IL-2 HTRF, 48 h. Potency, µM (titrated, usually from 9.22 µM), inactives show at the highest dose activation of IL-2 secretion, usual class: activators. 330,000 tested, under 10 active. AID 504894; note: % of control where 0% means no effect
#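 Primary human leukocytes were stimulated with a-CD3 beads plus compounds for 48 hr without co-stimulation; secreted IL-2 was quantified by HTRF using a-IL-2-K (europium cryptate) and a-IL-2-d2, excited at 320nm with acceptor emission read at 665nm.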
# MBNL1-CUG inh: MBNL1-poly(CUG) RNA binding inhibition; Q9NR56; TR-FRET MBNL1-His/biotin-(CUG)12 binding, 665/545 ratio; Potency, µM (doses to about 57.5 µM), for inactives: top-dose activity change, negative = inhibition, hits mostly inhibitors; 0.036% of 280,000 active; active = well fitted inhibition curve with a large enough effect in the signal ratio, with a control signal flat, not every such curve was filed as active; inconclusive = small, poorly fitted or top-dose-only effect, or effect the other way, or a change in a side signal; inactive = no such curve, though single readings can be large or run the other way; the % refers to the signal ratio; note: potency is the fitted concentration of half-maximal effect; % is set by controls: 0 for no effect and ±100 for the full control effect
# Target sequence (Q9NR56 whole entry, looked up): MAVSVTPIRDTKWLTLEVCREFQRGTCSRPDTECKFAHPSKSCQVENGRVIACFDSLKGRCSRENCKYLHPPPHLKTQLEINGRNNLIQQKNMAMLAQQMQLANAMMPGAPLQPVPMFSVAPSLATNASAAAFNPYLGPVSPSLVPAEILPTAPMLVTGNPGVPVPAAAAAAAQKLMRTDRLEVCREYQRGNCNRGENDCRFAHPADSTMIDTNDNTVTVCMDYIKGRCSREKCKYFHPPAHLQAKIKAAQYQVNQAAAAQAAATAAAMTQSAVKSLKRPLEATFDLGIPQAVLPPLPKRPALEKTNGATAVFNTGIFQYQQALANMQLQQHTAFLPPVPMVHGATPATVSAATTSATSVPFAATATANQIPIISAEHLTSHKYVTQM
#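 Compound titration spanned 92 nM–58 uM against the MBNL1-His/biotin-(CUG)12 complex. After 60 min at room temperature with 5 nM streptavidin-XL665 and 0.055 ng/ul terbium anti-His, ratiometric 665/545 nm emission (Ex 340 nm) normalized to controls.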
# Glioma ERSR ind: ER stress response induction in glioma; U87-MG GRP78 promoter luciferase reporter, 16 h; Potency, µM, inactives show at the highest dose activation, hits mostly activators; 0.02% of 420,000 active; note: potency is the fitted concentration of half-maximal effect; series mostly up to about 76 µM; % of control where 0% means no effect; nearly all actives have a fitted effect of over 35% in size
#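 ERSR induction read as luciferase luminescence (Bright-Glo, 10 min at room temperature) in stably transfected human U87-MG glioma cells exposed to compounds for 16 h, using GRP78 as sensor.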
# Mito fusion yeast: inhibitors of mitochondrial division or activators of mitochondrial fusion; S. cerevisiae fusion-defective mutant growth rescue, CellTiterGlo 48 h; Potency, µM (titrated, usually from 46.1 µM), without a hit: top-dose growth rescue (activation), hits mostly activators; 0.23% of 320,000 active; note: potency is the fitted concentration of half-maximal effect; % of control where 0% means no effect; nearly all actives have a fitted effect of over 45% in size
#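 Compounds are tested for their ability to restore growth of mitochondrial fusion-defective yeast strains at non-permissive 37C in YPEG medium over 48 hours. Viability is quantified by luciferase luminescence.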
# ClpP mod: qHTS Assay for Activators of ClpP. ATP-dependent Clp protease proteolytic subunit (Bacillus subtilis (strain 168)), P80244. 1.9% of 340,000 active. Potency, µM (doses to about 57.5 µM), for inactives: top-dose activity change, negative = active. purified B. subtilis ClpP, FRET peptide cleavage, 20 min; active = well fitted falling curve with a large enough effect; inconclusive = small, poorly fitted or top-dose-only effect; inactive = no such curve, though single readings can be large or run the other way; note: potency is the fitted concentration of half-maximal effect; the source files actives as falling curves though it sought activators and does not explain the sign; nearly all actives have a fitted effect of over 65% in size
# Target sequence (P80244 whole entry, looked up): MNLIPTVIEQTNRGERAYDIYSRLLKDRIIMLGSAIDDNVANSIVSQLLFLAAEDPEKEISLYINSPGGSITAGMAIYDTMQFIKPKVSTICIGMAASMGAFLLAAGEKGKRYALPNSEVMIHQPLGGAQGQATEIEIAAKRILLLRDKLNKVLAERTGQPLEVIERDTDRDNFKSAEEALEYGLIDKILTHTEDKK
#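 FRET quenching reversal measured ClpP activation: 10 microg/mL B. subtilis ClpP at pH 8 with the FRET-FV decapeptide, read at 430 nm after 320 nm excitation. The 20-min minus 0-min signal was scaled between DMSO/no-enzyme wells and ADEP (5.8 microM final).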
# AT treatment: potential ataxia-telangiectasia treatments restoring KAP-1 phosphorylation; Potency, µM (highest dose often 57.5 µM), for inactives: at the top dose activation, usual class: activators; F2112 A-T fibroblasts, KAP-1 phosphorylation AlphaLISA; neocarzinostatin DNA damage 30 min before lysis; 0.19% of 320,000 active; AID 485349; note: potency is the fitted concentration of half-maximal effect; % of control where 0% means no effect; nearly all actives have a fitted effect of over 45% in size
#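 ATM-like activity read as KAP-1 phosphorylation via AlphaLISA donor/acceptor antibody pairs after lysis and 6 hr at 25C. Cells were ATM-null patient fibroblasts (F2112, hTERT), dosed 60 min, then exposed to the DSB inducer NCS for 30 min.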
# The depositor's hits bear a star; ? = inconclusive; . = no result given; [ ] = dose if it differs, or a comment. This is a sample that favours compounds with a hit; in the whole collection about 1.8% have one here. Unless noted, calls come from the whole dose curve; as a rule, active = well fitted curve in the direction sought with a large enough effect; inconclusive = small, poorly fitted or top-dose-only effect, or another doubt; inactive = no such curve, though single readings can be large; an effect the other way counts as inactive or inconclusive.
SMILES,TCR act,MBNL1-CUG inh,Glioma ERSR ind,Mito fusion yeast,ClpP mod,AT treatment
O=C(CN1CCN(c2ccccc2F)CC1)Nc1ccccc1F,1%,-17%,-2%,21%,-4%,.
c1coc(Cn2c(-c3ccco3)nc3ccccc32)c1,-2%,1%,13%,-18%,28µM*,5%
O=C(Cc1ccccc1)NCc1ccc2c(c1)OCO2,6%,-5%,-5%,-1%,1%,.
CCOC(=O)CSc1nc2ccccc2c(=O)n1CCc1ccc(OC)c(OC)c1,.,.,-4%,.,1%,.
CCCOc1ccc(-c2nc(N3CCC(C)CC3)c3ccccc3n2)cc1,.,.,-2%,.,20µM*,.
O=C(NCc1ccccc1)c1nccnc1CO,-19%,-4%,-2%,1%,16µM*,-14%
O=[N+]([O-])c1ccc2c(c1)C=C/C2=C/c1ccccc1,.,.,12%,.,3%,.
O=C1NC(=S)SC1=Cc1ccc(F)cc1,-6%,.,0%,.,-2%,.
O=C(Cn1ccc2ccccc2c1=O)NCCC(=O)Nc1cccc(Cl)c1,-1%,1%,-3%,2%,18µM*,1%
N#Cc1c(C(F)(F)F)cc(-c2ccccc2Cl)[nH]c1=O,-1%,-30%,0%,-3%,3.5µM*,16%
COCCCNC(=O)c1cnc2sc(N3CCCCC3)nn2c1=O,.,.,-4%,.,4%,.
Cc1oc2ccc(OCc3ccc(Cl)cc3)cc2c1C(=O)O,8%,-2%,-2%,19%,.,0%
Cn1c(=N)n(CC(O)c2cccc3ccccc23)c2ccccc21 (stereo unspecified),-2%,5%,-3%,-5%,8.9µM*,10%
CC1Cn2c(C(=O)NCc3cccc(Br)c3)cc3cccc(c32)S1 (stereo unspecified),.,.,2%,.,32µM*,.
CCOc1ccc(-c2nnc(-c3snc(-c4ccc(F)cc4)c3N=CN(C)C)o2)cc1,30%,-3%,-1%,-2%,28µM*,1%
Cc1cccc(C)c1NC(=O)C(c1ccccc1)n1c(=O)c(-c2cc3ccccc3[nH]2)nc2ccccc21 (stereo unspecified),.,.,.,.,12%,.
CCOc1ccc2nc(NC(=O)CSc3nc(SC)ns3)sc2c1,-1%,9%,2%,0%,28µM*,6%
Oc1cc(-c2nc3ccccc3s2)cc2c1OCCN(Cc1cccn1-c1ncccn1)C2,.,.,-3%,.,.,.
CCCOc1ccc2c(CC)cc(=O)oc2c1C,-2%[46.1 µM],-4%,0%,19%,?,2%
COc1cc(-c2cc(C)c3c(OC)ccc(OC)c3n2)cc2c1OCCN(C(=O)C(C)c1n[nH]c(=O)c3ccccc13)C2 (stereo unspecified),.,.,-5%,.,.,.
CCOC(=O)N1CCN(C(=O)COc2ccc3c(c2)C(=O)CC2(CCN(C(C)=O)CC2)O3)CC1,-4%,4%,-1%,-2%,16µM*,-10%
CN1CCN(c2ncnc3ccc(-c4cccc(NS(C)(=O)=O)c4)cc23)CC1,.,.,-6%,.,.,.
COc1ccccc1CNC(=O)c1ccccc1N,4%,1%,1%,-1%,10µM*,.
C=C(C)C(=O)OCCOCC,.,.,5%,.,.,.
CCCCOc1ccc(C(=O)Nc2onc3c2CCCC3)cc1,.,.,-6%,.,2%,.
SMILES,TCR act,MBNL1-CUG inh,Glioma ERSR ind,Mito fusion yeast,ClpP mod,AT treatment
CCN1CCN(CC(=O)Nc2c(OC)cccc2OC)CC1,-3%,4%,-6%,-1%,22µM*,11%
CC1=C(C#N)C(c2cccnc2)C2=C(N1)c1ccccc1C2=O (stereo unspecified),0%,?,-5%,1%,0%,-5%
CCOC(=O)c1cc(C#N)c(NCc2ccccc2)nc1C,.,5%,1%,0%,32µM*,6%
COCCNC(=O)COc1ccc(OCCNC[C@H](O)COc2ccccc2)cc1,.,.,-3%,.,.,.
CC(NC(=O)c1ccccc1O)c1ccccc1 (stereo unspecified),-5%,0%,2%,0%,16µM*,0%
COc1ccc(/C=C/c2ccccn2)cc1,.,.,-3%,.,1%,.
COc1ccc(-c2oc3ccccc3c(=O)c2OCC(=O)O)cc1,-1%,?,-2%,6%,.,-5%
CCCCNC(=O)[C@@H]1CC=C[C@@H]2CCN(C3CCCCC3)C(=O)[C@@H]21,.,.,-4%,.,1%,.
CC(C)c1nc(N2CCCC2)c(C#N)c2c1CCCC2,-7%,8%,-7%,6%,28µM*,?
Cc1cccc2cc(CN(Cc3nnnn3C3CCCCC3)C3CCCC3)c3nnnn3c12,5%[46.1 µM],1%,-3%,11µM*,-3%,-3%
O=c1c(C(c2ccc(Cl)cc2)c2c(O)nc3n(c2=O)CCCS3)c(O)nc2n1CCCS2,-1%,-7%,-2%,4%,.,32µM*
O=c1cc(CCl)[nH]c2nc3ccccc3n12,11%,.,?,-1%,3%,-3%
O=c1[nH]cnc2c1C1(CCCC1)Cc1ccccc1-2,0%,-4%,-5%,5%,13µM*,-3%
COc1ccc2oc(C(=O)OC(C)C(=O)N(C)c3ccccc3)c(C)c2c1 (stereo unspecified),0%,.,-4%,12%,22µM*,1%
CSc1ccc(-c2nc(CSCC(=O)NCCCN3CCOCC3)c(C)o2)cc1,5%,3%,-2%,-1%,35µM*,7%
C/C(CC(=O)Nc1cccc2c1CCCC2)=N\NC(=O)c1ccccc1N,-2%,3%,3%,-4%,28µM*,-8%
CCC1(C2CCN(C(=O)c3coc4c3C(=O)CCC4)CC2)NC(=O)N(CCc2scnc2C)C1=O (stereo unspecified),.,.,-3%,.,.,.
Cc1ccc(S(=O)(=O)Nc2ccc(C(=O)N3CCCC3)cc2)cc1,-5%,-4%,-1%,-2%,85%,6%
O=Cc1ccc(CS)cc1,.,.,-2%,.,-4%,.
CCCN(CC(=O)Nc1ccc(Cl)cc1Cl)C(=O)/C=C/c1cc(OC)ccc1OC,10%[46.1 µM],10%,-4%,22%,16µM*,11%
